# Source: PubChem BioAssay (NCI)
# This is part of a sample that, as a whole, favours compounds with a hit. Of some 83,000 tested, about 20% had one in any assay.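 Values shown are percent growth following 48 h exposure of cells in 96-well plates to a single concentration of compound; below 10 was considered active.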 A number with no mark means an inactive call. Activity calls are given as the source filed them.
# Key:
# Assay in all cases: NCI-60 one-dose screen, 48 h (100 = growth as untreated, 0 = no growth, -100 = all killed)
# Conditions in all cases: 10 µM unless noted
# NCI-H23 lung = test system: NCI-H23 lung
# NCI-H322M lung = test system: NCI-H322M lung
# HOP-62 NSCLC = test system: HOP-62 NSCLC
# NCI-H460 lung = test system: NCI-H460 lung
# HOP-92 NSCLC = test system: HOP-92 NSCLC
# NCI-H522 lung = test system: NCI-H522 lung
# A549/ATCC NSCLC = test system: A549/ATCC NSCLC
# 786-0 renal = test system: 786-0 renal
# DU-145 prostate = test system: DU-145 prostate
# K-562 leukemia = test system: K-562 leukemia
# MALME-3M melanoma = test system: MALME-3M melanoma
# MDA-MB-231 breast = test system: MDA-MB-231 breast
# RXF 393 renal = test system: RXF 393 renal
# SF-268 CNS = test system: SF-268 CNS
# SF-295 CNS = test system: SF-295 CNS
# SF-539 CNS = test system: SF-539 CNS
# UACC-257 melanoma = test system: UACC-257 melanoma
# M14 melanoma = test system: M14 melanoma
# HCT-15 colon = test system: HCT-15 colon
Compound,growth (NCI-H23 lung),growth (NCI-H322M lung),growth (HOP-62 NSCLC),growth (NCI-H460 lung),growth (HOP-92 NSCLC),growth (NCI-H522 lung),growth (A549/ATCC NSCLC),growth (786-0 renal),growth (DU-145 prostate),growth (K-562 leukemia),growth (MALME-3M melanoma),growth (MDA-MB-231 breast),growth (RXF 393 renal),growth (SF-268 CNS),growth (SF-295 CNS),growth (SF-539 CNS),growth (UACC-257 melanoma),growth (M14 melanoma),growth (HCT-15 colon)
CNCCNc1nc2ccccc2c2c(=O)c3cc(OC)ccc3sc12,69.6%,38.8%,41.2%,-72.2% (active),23.9%,9.6% (active),24.6%,10.7%,-25.6% (active),-34% (active),67.1%,1.79% (active),42.4%,38.7%,87.3%,60%,73.1%,-62.5% (active),-31.8% (active)
CCCCN1CCN(c2ccc3nc(-c4ccc5nc(-c6ccc(OC)c(OC)c6)[nH]c5c4)[nH]c3c2)CC1,-66.1% (active),10.1%,-1.2% (active),-35% (active),60.7%,-36.8% (active),28.4%,-85.9% (active),2.42% (active),-15.5% (active),-62.3% (active),-38.1% (active),-98.5% (active),20.7%,10.6%,-81.9% (active),-3.47% (active),-52.5% (active),46.1%
Cc1cccc2c(=O)c3c(sc12)c(N1CCNCC1)nc1ccccc13,80.4%,74.5%,73.6%,80%,53.7%,82.6%,78.3%,78.1%,67.5%,-23% (active),98.6%,56.3%,72.2%,76.1%,93.5%,75.8%,96.6%,74%,25.9%
COc1cc(CNC(=O)Cc2ccccc2)ccc1OCc1cn(-c2ccc(F)cc2)nn1,94.9%,103%,104%,101%,107%,90.1%,97.5%,104%,108%,91.8%,114%,89.5%,125%,98.1%,101%,99.5%,97.7%,101%,106%
COc1cc2nc(NC3CCC3)nc(NC3CCN(C(C)C)CC3)c2cc1OC,92.2%,89.2%,81.5%,58.3%,26%,30.7%,4.73% (active),68%,57.1%,0.162% (active),-4.44% (active),-2.38% (active),-16.9% (active),77.9%,96.6%,5.1% (active),-59.9% (active),-65.8% (active),67.7%
COc1cc(/C=C/C(=O)c2ccc(Nc3nc(NCCO)nc(N4CCOCC4)n3)cc2)cc(OC)c1OC,15.7%,30.9%,34.3%,-20.8% (active),39.7%,24.1%,14.4%,16.9%,17.9%,10.7%,40%,32.9%,6.75% (active),17.5%,66.6%,-5.44% (active),48.8%,26.8%,2.16% (active)
OCCNc1nc(Nc2ccc(C3=NN(c4cc(Cl)cc(Cl)c4)C(c4ccc(C(F)(F)F)cc4)C3)cc2)nc(N2CCOCC2)n1 (configuration not stated),76%,80.3%,74.5%,46.4%,98.6%,85.3%,59.2%,42.7%,82.7%,53.9%,90%,59.7%,19.7%,74.1%,71%,54.3%,94.5%,90.5%,49.3%
COc1ccc(/C=C/C(=O)c2ccc(Nc3nc(NCCO)nc(Nc4ccc(Cl)cc4)n3)cc2)cc1,89.6%,93.6%,87.8%,61.7%,86.7%,71.6%,50.2%,63.9%,71.4%,62.3%,97.2%,70%,66.3%,65.7%,93.6%,74.9%,100%,67.9%,38.2%
